# Data reported in the supplement of paper PMC4466140.
# Tests used:
# Assay in all cases: SPOT peptide array binding signal intensity (averaged, normalized) (arbitrary units (background-subtracted, floor 0; scale differs between SH3 domains)); higher = stronger binding of the SH3 domain to the peptide
# AgAbp1 = molecular target: AgAbp1
# Summary of the method: (§1)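 The binding signal is the normalized, background-subtracted spot intensity averaged over replicates; its arbitrary units differ between domains. It was obtained by incubating 10 μg/ml GST-fused SH3 domains from four yeast species overnight at 4°C in TBS-based blocking buffer on cellulose membranes with synthetic 15-mer peptides, cysteines replaced by serines, then detecting with anti-GST antibody, HRP anti-mouse secondary and luminol.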
# AgBbc1 = molecular target: AgBbc1
# Summary of the method: as §1
# AgBem1-D1 = molecular target: AgBem1-D1
# Summary of the method: as §1
# AgBzz1-D1 = molecular target: AgBzz1-D1
# Summary of the method: as §1
# AgBzz1-D2 = molecular target: AgBzz1-D2
# Summary of the method: as §1
# AgCyk3 = molecular target: AgCyk3
# Summary of the method: as §1
# AgFus1 = molecular target: AgFus1
# Summary of the method: as §1
# AgHof1 = molecular target: AgHof1
# Summary of the method: as §1
# AgHse1 = molecular target: AgHse1
# Summary of the method: as §1
# AgLsb1 = molecular target: AgLsb1
# Summary of the method: as §1
# AgLsb4 = molecular target: AgLsb4
# Summary of the method: as §1
# AgMyo5 = molecular target: AgMyo5
# Summary of the method: as §1
# AgNbp2 = molecular target: AgNbp2
# Summary of the method: as §1
# AgRvs167 = molecular target: AgRvs167
# Summary of the method: as §1
# AgSho1 = molecular target: AgSho1
# Summary of the method: as §1
# AgSla1-D1-D2 = molecular target: AgSla1-D1-D2
# Summary of the method: as §1
# AgSla1-D3 = molecular target: AgSla1-D3
# Summary of the method: as §1
# CaAbp1-D1 = molecular target: CaAbp1-D1
# Summary of the method: as §1
# CaAbp1-D2 = molecular target: CaAbp1-D2
# Summary of the method: as §1
# CaBbc1 = molecular target: CaBbc1
# Summary of the method: as §1
# CaBem1-D1 = molecular target: CaBem1-D1
# Summary of the method: as §1
# CaBzz1-D1 = molecular target: CaBzz1-D1
# Summary of the method: as §1
# CaBzz1-D2 = molecular target: CaBzz1-D2
# Summary of the method: as §1
# CaCyk3 = molecular target: CaCyk3
# Summary of the method: as §1
# CaFus1 = molecular target: CaFus1
# Summary of the method: as §1
# CaHof1 = molecular target: CaHof1
# Summary of the method: as §1
# CaHse1 = molecular target: CaHse1
# Summary of the method: as §1
# CaLsb1 = molecular target: CaLsb1
# Summary of the method: as §1
# CaLsb4 = molecular target: CaLsb4
# Summary of the method: as §1
# CaMyo5 = molecular target: CaMyo5
# Summary of the method: as §1
# CaNbp2 = molecular target: CaNbp2
# Summary of the method: as §1
# CaRvs167 = molecular target: CaRvs167
# Summary of the method: as §1
# CaRvs167-3 = molecular target: CaRvs167-3
# Summary of the method: as §1
# CaSho1 = molecular target: CaSho1
# Summary of the method: as §1
# CaSla1-D1-D2 = molecular target: CaSla1-D1-D2
# Summary of the method: as §1
# CaSla1-D3 = molecular target: CaSla1-D3
# Summary of the method: as §1
# ScAbp1 = molecular target: ScAbp1
# Summary of the method: as §1
# ScBbc1 = molecular target: ScBbc1
# Summary of the method: as §1
# ScBem1-D1 = molecular target: ScBem1-D1
# Summary of the method: as §1
# ScBzz1-D1 = molecular target: ScBzz1-D1
# Summary of the method: as §1
# ScBzz1-D2 = molecular target: ScBzz1-D2
# Summary of the method: as §1
# ScCyk3 = molecular target: ScCyk3
# Summary of the method: as §1
# ScFus1 = molecular target: ScFus1
# Summary of the method: as §1
# ScHof1 = molecular target: ScHof1
# Summary of the method: as §1
# ScHse1 = molecular target: ScHse1
# Summary of the method: as §1
# ScLsb1 = molecular target: ScLsb1
# Summary of the method: as §1
# ScLsb2 = molecular target: ScLsb2
# Summary of the method: as §1
# ScLsb3 = molecular target: ScLsb3
# Summary of the method: as §1
# ScLsb4 = molecular target: ScLsb4
# Summary of the method: as §1
# ScMyo3 = molecular target: ScMyo3
# Summary of the method: as §1
# ScMyo5 = molecular target: ScMyo5
# Summary of the method: as §1
# ScNbp2 = molecular target: ScNbp2
# Summary of the method: as §1
# ScPex13 = molecular target: ScPex13
# Summary of the method: as §1
# ScRvs167 = molecular target: ScRvs167
# Summary of the method: as §1
# ScSho1 = molecular target: ScSho1
# Summary of the method: as §1
# ScSla1-D1-D2 = molecular target: ScSla1-D1-D2
# Summary of the method: as §1
# ScSla1-D3 = molecular target: ScSla1-D3
# Summary of the method: as §1
# SpAbp1-D1 = molecular target: SpAbp1-D1
# Summary of the method: as §1
# SpBbc1 = molecular target: SpBbc1
# Summary of the method: as §1
# SpBzz1-D1 = molecular target: SpBzz1-D1
# Summary of the method: as §1
# SpBzz1-D2 = molecular target: SpBzz1-D2
# Summary of the method: as §1
# SpCyk3 = molecular target: SpCyk3
# Summary of the method: as §1
# SpHof1 = molecular target: SpHof1
# Summary of the method: as §1
# SpHof1-2 = molecular target: SpHof1-2
# Summary of the method: as §1
# SpHof1-3 = molecular target: SpHof1-3
# Summary of the method: as §1
# SpHse1 = molecular target: SpHse1
# Summary of the method: as §1
# SpLsb1 = molecular target: SpLsb1
# Summary of the method: as §1
# SpLsb4 = molecular target: SpLsb4
# Summary of the method: as §1
# SpMyo1 = molecular target: SpMyo1
# Summary of the method: as §1
# SpNbp2 = molecular target: SpNbp2
# Summary of the method: as §1
# SpPex13 = molecular target: SpPex13
# Summary of the method: as §1
# SpRvs167 = molecular target: SpRvs167
# Summary of the method: as §1
# SpSla1-D1-D2 = molecular target: SpSla1-D1-D2
# Summary of the method: as §1
# SpSla1-D3 = molecular target: SpSla1-D3
# Summary of the method: as §1
binder,measurement,setting,value
IFLRISINFPLNYPN,SPOT peptide array binding signal intensity,AgAbp1,76
same,SPOT peptide array binding signal intensity,AgBbc1,233
same,SPOT peptide array binding signal intensity,AgBem1-D1,952
same,SPOT peptide array binding signal intensity,AgBzz1-D1,1120
same,SPOT peptide array binding signal intensity,AgBzz1-D2,412
same,SPOT peptide array binding signal intensity,AgCyk3,52.5
same,SPOT peptide array binding signal intensity,AgFus1,4330
same,SPOT peptide array binding signal intensity,AgHof1,218
same,SPOT peptide array binding signal intensity,AgHse1,2460
same,SPOT peptide array binding signal intensity,AgLsb1,68.8
same,SPOT peptide array binding signal intensity,AgLsb4,2440
same,SPOT peptide array binding signal intensity,AgMyo5,29.5
same,SPOT peptide array binding signal intensity,AgNbp2,1630
same,SPOT peptide array binding signal intensity,AgRvs167,162
same,SPOT peptide array binding signal intensity,AgSho1,2150
same,SPOT peptide array binding signal intensity,AgSla1-D1-D2,74.2
same,SPOT peptide array binding signal intensity,AgSla1-D3,73.9
same,SPOT peptide array binding signal intensity,CaAbp1-D1,448
same,SPOT peptide array binding signal intensity,CaAbp1-D2,305
same,SPOT peptide array binding signal intensity,CaBbc1,487
same,SPOT peptide array binding signal intensity,CaBem1-D1,666
same,SPOT peptide array binding signal intensity,CaBzz1-D1,1170
same,SPOT peptide array binding signal intensity,CaBzz1-D2,821
same,SPOT peptide array binding signal intensity,CaCyk3,107
same,SPOT peptide array binding signal intensity,CaFus1,7820
same,SPOT peptide array binding signal intensity,CaHof1,1.25
same,SPOT peptide array binding signal intensity,CaHse1,1570
same,SPOT peptide array binding signal intensity,CaLsb1,63.5
same,SPOT peptide array binding signal intensity,CaLsb4,477
same,SPOT peptide array binding signal intensity,CaMyo5,156
same,SPOT peptide array binding signal intensity,CaNbp2,2110
same,SPOT peptide array binding signal intensity,CaRvs167,750
same,SPOT peptide array binding signal intensity,CaRvs167-3,1500
same,SPOT peptide array binding signal intensity,CaSho1,2060
same,SPOT peptide array binding signal intensity,CaSla1-D1-D2,602
same,SPOT peptide array binding signal intensity,CaSla1-D3,1050
same,SPOT peptide array binding signal intensity,ScAbp1,93.2
same,SPOT peptide array binding signal intensity,ScBbc1,59.9
same,SPOT peptide array binding signal intensity,ScBem1-D1,194
same,SPOT peptide array binding signal intensity,ScBzz1-D1,558
same,SPOT peptide array binding signal intensity,ScBzz1-D2,2990
same,SPOT peptide array binding signal intensity,ScCyk3,127
same,SPOT peptide array binding signal intensity,ScFus1,5050
same,SPOT peptide array binding signal intensity,ScHof1,30.8
same,SPOT peptide array binding signal intensity,ScHse1,3840
same,SPOT peptide array binding signal intensity,ScLsb1,12.8
same,SPOT peptide array binding signal intensity,ScLsb2,64
same,SPOT peptide array binding signal intensity,ScLsb3,1490
same,SPOT peptide array binding signal intensity,ScLsb4,396
same,SPOT peptide array binding signal intensity,ScMyo3,32.5
same,SPOT peptide array binding signal intensity,ScMyo5,114
same,SPOT peptide array binding signal intensity,ScNbp2,2820
same,SPOT peptide array binding signal intensity,ScPex13,516
same,SPOT peptide array binding signal intensity,ScRvs167,223
same,SPOT peptide array binding signal intensity,ScSho1,6350
same,SPOT peptide array binding signal intensity,ScSla1-D1-D2,880
same,SPOT peptide array binding signal intensity,ScSla1-D3,344
same,SPOT peptide array binding signal intensity,SpAbp1-D1,211
same,SPOT peptide array binding signal intensity,SpBbc1,238
same,SPOT peptide array binding signal intensity,SpBzz1-D1,1240
same,SPOT peptide array binding signal intensity,SpBzz1-D2,97
same,SPOT peptide array binding signal intensity,SpCyk3,35
same,SPOT peptide array binding signal intensity,SpHof1,342
same,SPOT peptide array binding signal intensity,SpHof1-2,157
same,SPOT peptide array binding signal intensity,SpHof1-3,1040
same,SPOT peptide array binding signal intensity,SpHse1,2240
same,SPOT peptide array binding signal intensity,SpLsb1,33
same,SPOT peptide array binding signal intensity,SpLsb4,625
same,SPOT peptide array binding signal intensity,SpMyo1,168
same,SPOT peptide array binding signal intensity,SpNbp2,1680
same,SPOT peptide array binding signal intensity,SpPex13,1640
same,SPOT peptide array binding signal intensity,SpRvs167,239
same,SPOT peptide array binding signal intensity,SpSla1-D1-D2,68
same,SPOT peptide array binding signal intensity,SpSla1-D3,512
